Test results published in PubChem BioAssay (EPA / NIEHS).
The source made the active and inactive calls. Rule for the calls: active = hit-call score of the fitted dose curve at least 0.9, where 1 is the maximum; inactive = score below 0.9.

Experiment: CCTE_Padilla_ZF_Score.General: CCTE's 144 Hour Post-fertilization zebrafish Assay Score for General Malformation, Padilla Lab (AID 2284411)
Procedure: CCTE_Padilla_ZF_Phenotype_Score is a whole embryo, multiplexed assay using zebrafish ova exposed for 144 hours post fertilization on a 96-well plate.CCTE_Padilla_ZF_Score.General is one of one assay component(s) measured or calculated from the CCTE_Padilla_ZF_Phenotype_Score assay. It is designed to make measurements of zebrafish development as detected with brightfield microscopy of developing zebrafish embryos.Data from the assay component CCTE_Padilla_ZF_Score.General was analyzed into 1 assay endpoints. This assay endpoint, CCTE_Padilla_ZF_Score.General, was analyzed in the positive analysis fitting direction relative to DMSO as the negative control and baseline of activity. Using a type of viability reporter, gain-of-signal activity can be used to understand changes in developmentals as they relate to the whole embryo. To generalize the intended target to other relatable targets, this assay endpoint is annotated to the zebrafish development intended target family, where the subfamily is embryonic morphogenesis.
Zebrafish husbandry: Wild type adult zebrafish (Danio rerio; undefined outbred stock obtained from Aquatic Research Organisms, Hampton, NH, 03842) were housed in an AAALAC-approved animal facility at 28C with a 14:10 h light: dark cycle (lights on at 08:30 h). Adult fish (2-3 females per male; density = 15-20 adults per tank) were kept in one of several 9-liter (L) flow-through colony tanks (Aquaneering Inc., San Diego, CA). All adults in a colony tank were placed in a 2 L (static) breeding tank (Aquatic Habitats, Apopka, FL) one hour prior to light onset. Typically, adults from two to three colony tanks were mated on the same day. Two hours after light onset the adults were returned to the colony tank. All embryos were gathered from each breeder tank, pooled, and placed in a 28C water bath for 2 h, followed by two washes with 0.06% bleach (v/v) in 10% Hanks' Balanced Salt Solution (13.7 mM NaCl 0.54 mM KCl, 25 uM Na2HPO4, 130 uM CaCl2 100 um MgSO4 and 420 um NaHCO3,), hereafter referred to as Hanks' solution, for 5 min in order to remove any residual bacteria or fungi. Immediately following washing, the embryos were examined, and healthy embryos were separated from dead or unfertilized eggs and moved into fresh Hanks'. Chemical exposures: Zebrafish embryos were exposed in 96-well plates. Between 6- and 8-hours post fertilization (hpf), healthy embryos (with chorions) were transferred, one embryo per well, into 96 well (0.5 mL) microtiter plates (Cell Culture-Treated, Flat-Bottom Microplate 96 well [Corning Costar, Kennebunk, ME; Cat 09-761-145]) filled with 200 uL of Hanks' solution. A random number generator was used to assign the order in which the rows of embryos were plated in 96 well plates each week. After plating, the embryos were dosed with 0.8 uL of the chemical dosing solution then immediately sealed with AlumaSeal II (Excel Scientific Inc, Victorville, CA) to prevent volatilization of the chemicals, and then placed in a leakproof secondary container. These containers were placed in an incubator maintained on a 14:10 h light: dark cycle at 26C for rearing. On 5 dpf, live larvae were gently moved out of the plate with test chemicals and into a new 96 well mesh plate (Millipore Corp., Bedford, MA) with just the Hanks' solution. Once within the mesh well plate, the animals were rinsed with 400 uL of fresh Hanks' three times, and then the plates were covered with a non-adhesive material (Microseal A, BioRad, Hercules, CA), plate lid added, and then plate sides wrapped in Parafilm (PM992, Bermis Company, Neenah, WI), and returned to the incubator. […]

SMILES	outcome	AC50
O=C1c2ccc(O)c(O)c2C(=O)c2c(O)ccc(O)c21	inactive	
O=C(CC(=O)C(F)(F)C(F)(F)C(F)(F)F)c1cccs1	inactive	
FC(F)(F)N1C(F)(F)C(F)(F)OC(F)(F)C1(F)F	inactive	
O=C1OC(=O)C(F)(F)C1(F)F	inactive	
O=C(F)C(F)(F)C(F)(F)C(F)(F)C(=O)F	inactive	
FC1(F)C=CC(F)(F)C1(F)F	inactive	
CC(C)(c1ccc(Oc2ccc(N)cc2)cc1)c1ccc(Oc2ccc(N)cc2)cc1	inactive	
FC(F)=C(F)C(F)(F)C(F)(F)C(F)(F)C(F)F	inactive	
FCOC(C(F)(F)F)C(F)(F)F	inactive	
O=P(O)(O)CCC(F)(F)C(F)(F)C(F)(F)C(F)(F)C(F)(F)C(F)(F)C(F)(F)C(F)(F)F		1.78 µM (active)
FC(OC(F)(F)C(F)(F)C(F)(F)F)C(F)(F)F (stereo not given)	inactive	
O=C(O)C(F)(F)OC(F)(F)C(F)(F)OC(F)(F)C(F)(F)OC(F)(F)C(F)(F)C(F)(F)C(F)(F)F		2.18 µM (active)
OCCN1CN(CCO)CN(CCO)C1	inactive	
NC(C(F)(F)F)C(F)(F)F	inactive	
FC(F)(F)C1(F)C(F)(F)C(F)(F)C(F)(F)C1(F)F	inactive	
OCC(F)(F)C(F)(F)C(F)(F)C(F)(F)C(F)(F)C(F)(F)C(F)(F)C(F)(F)C(F)(F)C(F)(F)C(F)(F)F	inactive	
C=CC(C)(CCC=C(C)C)OC(C)=O (stereo not given)	inactive	
O=C(O)CCC(F)(F)C(F)(F)C(F)(F)C(F)(F)C(F)(F)C(F)(F)F	inactive	
C=CC(=O)OCCC(F)(F)C(F)(F)C(F)(F)C(F)(F)C(F)(F)C(F)(F)C(F)(F)C(F)(F)F	inactive	
O=C(OC(=O)C(F)(F)C(F)(F)F)C(F)(F)C(F)(F)F	inactive	
O=P(O)(O)CCC(F)(F)C(F)(F)C(F)(F)C(F)(F)C(F)(F)C(F)(F)F	inactive	
CN(CCO)S(=O)(=O)C(F)(F)C(F)(F)C(F)(F)C(F)(F)C(F)(F)C(F)(F)C(F)(F)C(F)(F)F	inactive	
COC1=CC(=O)C[C@@H](C)[C@]12Oc1c(Cl)c(OC)cc(OC)c1C2=O	inactive	
COC(=O)C(F)(F)C(F)(F)C(F)(F)C(F)(F)C(F)(F)F	inactive	
O=CC(F)(F)C(F)(F)C(F)(F)C(F)F	inactive	
O=CC(F)(F)C(F)(F)C(F)(F)F		79.6 µM (active)
O=C(O)CCC(F)(F)C(F)(F)C(F)(F)C(F)(F)C(F)(F)F		10.7 µM (active)
C=CC(F)(F)C(F)(F)C(F)(F)C(F)(F)F	inactive	
FC(F)(F)C1(F)C(F)(F)C(F)(F)C(F)(F)C(F)(C(F)(F)F)C1(F)F (stereo not given)	inactive	
CCCCCCCCCCCCCCCCCC[N+](C)(C)Cc1ccccc1	inactive	
